Measurements as given in the supplement of paper PMC7595190.
Where a name gives a salt, the structure may show the parent alone.

How the values were obtained:
Experiment in all cases: CellTox Green cytotoxicity fluorescence relative to DMSO vehicle (fold of vehicle RFU); higher = more cell death (loss of membrane integrity), active = 2 or more
CMK = test system: CMK
In short: (§1)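 Cytotoxicity values reflect loss of membrane integrity and are fluorescence expressed as fold of the DMSO vehicle. MV4-11, CMK and Kasumi-1 cells were seeded at 4.0 × 10^4 cells per well with CellTox Green reagent and treated with single Selleckchem apoptosis library compounds at final 0.01, 0.1 and 1 µM, with 0.1% DMSO as vehicle. Plates were held at 37 °C, 5% CO2 and read at 24, 48 and 72 h.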

Kasumi-1 = test system: Kasumi-1
In short: as §1

MV4-11 = test system: MV4-11
In short: as §1

Measured: CellTox Green cytotoxicity fluorescence

C[C@H]1Oc2cc(cnc2N)-c2c(nn(C)c2C#N)CN(C)C(=O)c2ccc(F)cc21
inactive: CMK; 0.01 µM, 24 h 0.989 | CMK; 0.01 µM, 48 h 0.966 | CMK; 0.01 µM, 72 h 0.982 | CMK; 0.1 µM, 24 h 0.951 | CMK; 0.1 µM, 48 h 0.957 | CMK; 0.1 µM, 72 h 0.948 | CMK; 1 µM, 24 h 1 | CMK; 1 µM, 48 h 1.05 | CMK; 1 µM, 72 h 1.07 | Kasumi-1; 0.01 µM, 24 h 1.05 | Kasumi-1; 0.01 µM, 48 h 1.01 | Kasumi-1; 0.01 µM, 72 h 1.01 | Kasumi-1; 0.1 µM, 24 h 1.01 | Kasumi-1; 0.1 µM, 48 h 0.988 | Kasumi-1; 0.1 µM, 72 h 0.997 | Kasumi-1; 1 µM, 24 h 0.922 | Kasumi-1; 1 µM, 48 h 0.929 | Kasumi-1; 1 µM, 72 h 0.914 | MV4-11; 0.01 µM, 24 h 0.984 | MV4-11; 0.01 µM, 48 h 0.959 | MV4-11; 0.01 µM, 72 h 0.958 | MV4-11; 0.1 µM, 24 h 0.992 | MV4-11; 0.1 µM, 48 h 0.992 | MV4-11; 0.1 µM, 72 h 0.992 | MV4-11; 1 µM, 24 h 0.964 | MV4-11; 1 µM, 48 h 0.976 | MV4-11; 1 µM, 72 h 0.975

C=CCc1cccc(/C=N/NC(=O)CN2CCN(Cc3ccccc3)CC2)c1O
inactive: CMK; 0.01 µM, 24 h 0.917 | CMK; 0.01 µM, 48 h 0.909 | CMK; 0.01 µM, 72 h 0.921 | CMK; 0.1 µM, 24 h 0.92 | CMK; 0.1 µM, 48 h 0.917 | CMK; 0.1 µM, 72 h 0.953 | CMK; 1 µM, 24 h 0.913 | CMK; 1 µM, 48 h 0.937 | CMK; 1 µM, 72 h 1.06 | Kasumi-1; 0.01 µM, 24 h 1 | Kasumi-1; 0.01 µM, 48 h 0.934 | Kasumi-1; 0.01 µM, 72 h 0.93 | Kasumi-1; 0.1 µM, 24 h 0.918 | Kasumi-1; 0.1 µM, 48 h 0.918 | Kasumi-1; 0.1 µM, 72 h 0.918 | Kasumi-1; 1 µM, 24 h 0.916 | Kasumi-1; 1 µM, 48 h 0.914 | Kasumi-1; 1 µM, 72 h 0.892 | MV4-11; 0.01 µM, 24 h 0.974 | MV4-11; 0.01 µM, 48 h 0.955 | MV4-11; 0.01 µM, 72 h 0.955 | MV4-11; 0.1 µM, 24 h 0.95 | MV4-11; 0.1 µM, 48 h 0.951 | MV4-11; 0.1 µM, 72 h 0.957 | MV4-11; 1 µM, 24 h 0.904 | MV4-11; 1 µM, 48 h 1.07 | MV4-11; 1 µM, 72 h 1.31

CC(=NNC(=S)N1CCC1)c1ccccn1
active: MV4-11; 0.01 µM, 72 h 2.11 | MV4-11; 0.1 µM, 72 h 2.27
inactive: CMK; 0.01 µM, 24 h 0.934 | CMK; 0.01 µM, 48 h 0.962 | CMK; 0.01 µM, 72 h 1.02 | CMK; 0.1 µM, 24 h 0.922 | CMK; 0.1 µM, 48 h 1.29 | CMK; 0.1 µM, 72 h 1.42 | CMK; 1 µM, 24 h 1.04 | CMK; 1 µM, 48 h 1.42 | CMK; 1 µM, 72 h 1.4 | Kasumi-1; 0.01 µM, 24 h 1.01 | Kasumi-1; 0.01 µM, 48 h 1.03 | Kasumi-1; 0.01 µM, 72 h 1.19 | Kasumi-1; 0.1 µM, 24 h 0.971 | Kasumi-1; 0.1 µM, 48 h 1.18 | Kasumi-1; 0.1 µM, 72 h 1.6 | Kasumi-1; 1 µM, 24 h 1.02 | Kasumi-1; 1 µM, 48 h 1.25 | Kasumi-1; 1 µM, 72 h 1.49 | MV4-11; 0.01 µM, 24 h 0.984 | MV4-11; 0.01 µM, 48 h 1.31 | MV4-11; 0.1 µM, 24 h 0.983 | MV4-11; 0.1 µM, 48 h 1.53 | MV4-11; 1 µM, 24 h 1.02 | MV4-11; 1 µM, 48 h 1.38 | MV4-11; 1 µM, 72 h 1.68

CCOC(=O)c1[nH]c2cc(Cl)ccc2c1C(C(=O)NC(C)(C)C)N(C=O)Cc1ccc(Cl)cc1 (stereo unspecified)
inactive: CMK; 0.01 µM, 24 h 0.996 | CMK; 0.01 µM, 48 h 0.985 | CMK; 0.01 µM, 72 h 1 | CMK; 0.1 µM, 24 h 0.958 | CMK; 0.1 µM, 48 h 0.958 | CMK; 0.1 µM, 72 h 0.962 | CMK; 1 µM, 24 h 0.96 | CMK; 1 µM, 48 h 0.971 | CMK; 1 µM, 72 h 0.87 | Kasumi-1; 0.01 µM, 24 h 1.06 | Kasumi-1; 0.01 µM, 48 h 1.01 | Kasumi-1; 0.01 µM, 72 h 1 | Kasumi-1; 0.1 µM, 24 h 0.989 | Kasumi-1; 0.1 µM, 48 h 0.982 | Kasumi-1; 0.1 µM, 72 h 1 | Kasumi-1; 1 µM, 24 h 0.977 | Kasumi-1; 1 µM, 48 h 0.971 | Kasumi-1; 1 µM, 72 h 0.97 | MV4-11; 0.01 µM, 24 h 0.983 | MV4-11; 0.01 µM, 48 h 0.965 | MV4-11; 0.01 µM, 72 h 0.957 | MV4-11; 0.1 µM, 24 h 0.989 | MV4-11; 0.1 µM, 48 h 0.983 | MV4-11; 0.1 µM, 72 h 0.985 | MV4-11; 1 µM, 24 h 0.954 | MV4-11; 1 µM, 48 h 0.993 | MV4-11; 1 µM, 72 h 1.02

COc1c/c(=C2\C=c3ccccc3=N2)[nH]/c1=C\c1[nH]c(C)cc1C [Obatoclax Mesylate]
active: MV4-11; 1 µM, 72 h 2.14
inactive: CMK; 0.01 µM, 24 h 0.914 | CMK; 0.01 µM, 48 h 0.907 | CMK; 0.01 µM, 72 h 0.894 | CMK; 0.1 µM, 24 h 0.921 | CMK; 0.1 µM, 48 h 0.88 | CMK; 1 µM, 24 h 1.01 | CMK; 1 µM, 48 h 1 | CMK; 1 µM, 72 h 0.819 | Kasumi-1; 0.01 µM, 24 h 0.975 | Kasumi-1; 0.01 µM, 48 h 0.917 | Kasumi-1; 0.01 µM, 72 h 0.921 | Kasumi-1; 0.1 µM, 24 h 0.977 | Kasumi-1; 0.1 µM, 48 h 1.01 | Kasumi-1; 0.1 µM, 72 h 1.05 | Kasumi-1; 1 µM, 24 h 1.17 | Kasumi-1; 1 µM, 48 h 1.31 | Kasumi-1; 1 µM, 72 h 1.42 | MV4-11; 0.01 µM, 24 h 0.935 | MV4-11; 0.01 µM, 48 h 0.93 | MV4-11; 0.01 µM, 72 h 0.916 | MV4-11; 0.1 µM, 24 h 0.96 | MV4-11; 0.1 µM, 48 h 0.997 | MV4-11; 0.1 µM, 72 h 1.02 | MV4-11; 1 µM, 24 h 1.21 | MV4-11; 1 µM, 48 h 1.78

COC(=O)[C@H](CCSC)NC(=O)c1ccc(NC[C@@H](N)CS)cc1-c1ccccc1
inactive: CMK; 0.01 µM, 24 h 0.934 | CMK; 0.01 µM, 48 h 0.924 | CMK; 0.01 µM, 72 h 0.941 | CMK; 0.1 µM, 24 h 0.896 | CMK; 0.1 µM, 48 h 0.897 | CMK; 0.1 µM, 72 h 0.941 | CMK; 1 µM, 24 h 0.938 | CMK; 1 µM, 48 h 0.978 | CMK; 1 µM, 72 h 1.04 | Kasumi-1; 0.01 µM, 24 h 0.974 | Kasumi-1; 0.01 µM, 48 h 0.922 | Kasumi-1; 0.01 µM, 72 h 0.926 | Kasumi-1; 0.1 µM, 24 h 0.932 | Kasumi-1; 0.1 µM, 48 h 0.927 | Kasumi-1; 0.1 µM, 72 h 0.924 | Kasumi-1; 1 µM, 24 h 0.941 | Kasumi-1; 1 µM, 48 h 0.973 | Kasumi-1; 1 µM, 72 h 0.997 | MV4-11; 0.01 µM, 24 h 0.942 | MV4-11; 0.01 µM, 48 h 0.936 | MV4-11; 0.01 µM, 72 h 0.953 | MV4-11; 0.1 µM, 24 h 0.947 | MV4-11; 0.1 µM, 48 h 0.943 | MV4-11; 0.1 µM, 72 h 0.932 | MV4-11; 1 µM, 24 h 0.927 | MV4-11; 1 µM, 48 h 0.931 | MV4-11; 1 µM, 72 h 0.944
